HSD17B inh: HSD17B dehydrogenase inhibition | Q99714 | recombinant HSD17B10, NADH fluorescence kinetic | Potency, µM (doses to about 57.1 µM), inactives show at the highest dose activity change, negative = inhibition, most hits filed as inhibitors | hit rate 7.6% among 75,000 | AID 893;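 note: the protocol describes HADH2 (HSD17B10) and not the HSD17B4 of the title; potency is the fitted concentration of half-maximal effect; % is set by controls: 0 for no effect and ±100 for the full control effect; nearly all actives have a fitted effect of over 70% in size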
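His-tagged E. coli-expressed HADH2 at 20 nM in 100 mM Tris-HCl pH 9.0 with 0.01 % Tween-20, preincubated 15 min with compound at room temperature. Reaction with 1 mM NAD+ and 90 uM beta-hydroxybutyryl coenzyme A; NADH fluorescence (360/450 nm) read kinetically over 4 min, last minus first point.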
A350 fluor: A350 region autofluorescence; max dye-equivalent concentration, M; Compound autofluorescence, 340/450 nm, Alexa 350 dye-equivalents; active compounds read high; hit rate 11% among 59,000; in the data active = max dye-equivalent concentration above about 10 nM; inconclusive = mostly about 1.1 nM to 9.6 nM
AID923: qHTS Assay for Allosteric/Competitive Inhibitors of Caspase-1: Spectroscopic Profiling in AFC Spectral Region | compound fluorescence, AFC spectral region (405/520 nm) | Potency, µM (top dose mostly 57.5 µM), for inactives: at the highest dose fluorescence increase, hits mostly activators | hit rate 1.1% among 75,000; note: potency is the fitted concentration of half-maximal effect; 0% is about no effect
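Titrations up to 57 uM read every 20 sec for 3 min (405/520 nm) with 50 nM caspase 1 and 5 uM Ac-WEHD-AFC, pH 7.5 HEPES buffer. Fluorescence-vs-time intercept gave baseline, scaled against on-plate AFC standard.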
HADH2 inhib: HADH2 (human) dehydrogenase inhibition | recombinant HADH2, NADH fluorescence, beta-hydroxybutyryl-CoA | hit rate 3.4% among 73,000 | Q99714 | Potency, µM (titrated, usually from 57.1 µM), for inactives: top-dose activity change, negative = inhibition, usual class: inhibitors; note: potency is the fitted concentration of half-maximal effect; % is set by controls: 0 for no effect and ±100 for the full control effect; nearly all actives have a fitted effect of over 60% in size
Target sequence (Q99714 whole entry, looked up, one chain of several): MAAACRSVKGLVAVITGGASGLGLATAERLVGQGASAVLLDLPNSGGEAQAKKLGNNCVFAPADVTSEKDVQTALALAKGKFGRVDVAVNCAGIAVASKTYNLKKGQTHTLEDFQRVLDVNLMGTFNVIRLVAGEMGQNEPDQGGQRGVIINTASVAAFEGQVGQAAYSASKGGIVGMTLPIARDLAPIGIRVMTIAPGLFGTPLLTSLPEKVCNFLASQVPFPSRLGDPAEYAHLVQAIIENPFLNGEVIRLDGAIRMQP
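Activity measured as NADH fluorescence gain (360/450 nm), taken as the change between first and last reads of a 4-min kinetic run. Conditions: pH 9.0 Tris buffer, 20 nM E. coli-expressed His-tagged enzyme, 1 mM NAD+, 90 uM beta-hydroxybutyryl-CoA; 15-min compound preincubation.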
4MU fluor: compounds fluorescent in 4-MU spectral region. max dye-equivalent concentration, M. compound autofluorescence, 340/450 nm, 4-MU equivalents; active compounds read high. hit rate 11% among 59,000; in the data active = max dye-equivalent concentration above about 10 nM; inconclusive = mostly about 1.1 nM to 9.6 nM
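Compounds in 100 mM Tris, pH 8.0, sat 15 min at room temperature before fluorescence was read at 340 nm excitation/450 nm emission; a per-plate six-point 4-MU standard curve converted signals to dye-equivalent concentration at each compound concentration.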
CRE Fsk mod: alters forskolin-stimulated CRE reporter signaling in CHO cells; CHO CRE-bla reporter (cAMP response element driving beta-lactamase), forskolin EC10, beta-lactamase ratio; Potency, µM (doses to about 38.2 µM), inactives show at the highest dose activity change, negative = inhibition, hits mostly activators; hit rate 2.5% among 71,000; active = well fitted activation curve with a large enough effect in the signal ratio, with a control signal flat, not every such curve was filed as active; inconclusive = small, poorly fitted or top-dose-only effect, or effect the other way, or a change in a side signal; the % refers to the signal ratio; note: potency is the fitted concentration of half-maximal effect; % of control where 0% means no effect
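Beta-lactamase reporter under a cAMP responsive element in CHO cells; compounds tested in titration series against EC10 NKH 477, 3 h at 37 °C. Read-out: CCF4 FRET ratio 460nm/530nm (excitation 405nm) giving %Activity, fitted to AC50.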
The depositor's hits bear a star; [ ] = remark or other dose. A selection: hits, their analogues and other compounds. The true share with any hit is near 14%. Unless noted, calls come from the whole dose curve; as a rule, active = well fitted curve in the direction sought with a large enough effect; inconclusive = small, poorly fitted or top-dose-only effect, or another doubt; inactive = no such curve, though single readings can be large; an effect the other way counts as inactive or inconclusive.

COC(=O)c1ccc(CSc2nc3c(cnn3-c3ccc(Cl)cc3)c(=O)[nH]2)o1 was read as HSD17B inh -5.7%, A350 fluor inactive, AID923 0.9%, HADH2 inhib -27.7%, 4MU fluor inactive and CRE Fsk mod inconclusive.
For COc1ccc2[nH]c(=O)c(CN(C)C(=O)C3CCCCC3)cc2c1 the results were HSD17B inh 15.8µM*, A350 fluor 2.81e-07M*, AID923 -0.2%, HADH2 inhib 10.2%, 4MU fluor 2.07e-07M* and CRE Fsk mod 23.2%.
`CCSc1nc2c(c(=O)[nH]1)C(C(C)C)C(C#N)=C(N)O2` (centres undefined) gave HSD17B inh 8.3%, AID923 -1.8%, HADH2 inhib 10.1% and CRE Fsk mod 16.5%.
Cc1nc(Cl)sc1C(=O)O was read as HSD17B inh 13.1%, A350 fluor 4.63e-08M*, AID923 2.1%, HADH2 inhib 0.4%, 4MU fluor 3.89e-08M* and CRE Fsk mod 9.3%.
Screening Cc1cc(C)n(-c2ccc(C(=O)NCc3ccc4c(c3)OCO4)cc2)n1 returned HSD17B inh 5.8%, A350 fluor 1.13e-08M*, AID923 0.4%, HADH2 inhib 8.9%, 4MU fluor inconclusive and CRE Fsk mod -7.9%.
Cc1cccc(-n2c(SCc3cc(=O)n4ccsc4n3)nc3ccccc32)c1 was read as HSD17B inh inconclusive, A350 fluor inconclusive, AID923 -0.8%, HADH2 inhib inconclusive, 4MU fluor inconclusive and CRE Fsk mod 1.58µM*.
Screening O=C(CSc1ncnc2c1nnn2-c1ccc(F)cc1)N1CCN(c2ccccc2)CC1 returned HSD17B inh 9.5%, AID923 0.4% and HADH2 inhib 0.4%.
For CC(=O)Oc1ccc(N2C(=O)C3C(C2=O)C2(C)C=CC3(C)O2)cc1 (centres undefined) the results were HSD17B inh inconclusive, AID923 0.0%, HADH2 inhib 0.199µM* and CRE Fsk mod inconclusive.
O=C1CCCc2nc(N3CCc4ccccc43)ncc21 was read as HSD17B inh -0.5%, A350 fluor 7.14e-08M*, AID923 -1.4%, HADH2 inhib 0.0%, 4MU fluor 5.5e-08M* and CRE Fsk mod 20.4%.
Fc1ccc([C@H]2CCNCC2COc2ccc3c(c2)OCO3)cc1 (some centres undefined) was read as HSD17B inh 10.9% and AID923 0.2%.
Screening C=CCSCC(N)C(=O)O (centres undefined) returned HSD17B inh 0.4% and AID923 0.5%.
COC(=O)c1ccc(CSc2nc3c(cnn3-c3ccccc3)c(=O)[nH]2)o1 was read as HSD17B inh inconclusive, A350 fluor inactive, AID923 0.2%, HADH2 inhib -14.4%, 4MU fluor inactive and CRE Fsk mod 3.98µM*.
O=C1OC2(c3ccc(O)cc3Oc3cc(O)ccc32)c2c1c(-c1ccccc1)c(-c1ccccc1)c(-c1ccccc1)c2-c1ccccc1 was read as HSD17B inh 3.98µM*, A350 fluor 1.24e-07M*, AID923 -5.9%[11.5 µM], HADH2 inhib 2µM*, 4MU fluor 1.09e-07M* and CRE Fsk mod inconclusive.
`O=c1n(Cc2ccccc2)c2cc(Cl)cnc2n1Cc1ccccc1` gave HSD17B inh 31.6µM*, A350 fluor 1.17e-08M*, AID923 -0.6%, HADH2 inhib 13.1%, 4MU fluor 1.04e-08M* and CRE Fsk mod inconclusive.
CC1CCN(S(=O)(=O)c2ccc(Cl)cc2)CC1 was read as HSD17B inh 2.5%, AID923 1.2%, HADH2 inhib 5.0% and CRE Fsk mod -0.3%.
For C[C@@H]1[C@H](C)CC[C@@]2(C(=O)O[C@H]3O[C@@H](CO[C@H]4O[C@@H](CO)[C@@H](O[C@H]5O[C@@H](C)[C@@H](O)[C@@H](O)[C@@H]5O)[C@@H](O)[C@@H]4O)[C@@H](O)[C@@H](O)[C@@H]3O)CC[C@]3(C)C(=CC[C@H]4[C@@]5(C)C[C@@H](O)[C@@H](O)[C@](C)(CO)[C@@H]5CC[C@@]43C)[C@@H]12 the results were HSD17B inh 2.9%[25.6 µM], A350 fluor inactive, AID923 -1.1%[25.7 µM], HADH2 inhib -5.5%[25.6 µM], 4MU fluor inactive and CRE Fsk mod 1.9%[17.1 µM].
For O=C(NC1CCCCCC1)c1nc2ncccn2n1 the results were HSD17B inh 6.7%, A350 fluor inactive, AID923 -0.7%, HADH2 inhib -18.8%, 4MU fluor inactive and CRE Fsk mod -1.4%.
For Cc1cc(C)n2cc(CSc3nc4cc(Cl)ccc4o3)nc2n1 the results were HSD17B inh inconclusive, A350 fluor inconclusive, AID923 -0.4%, HADH2 inhib inconclusive, 4MU fluor inactive and CRE Fsk mod inconclusive.
CCn1c(SCC(=O)NCCOC)nc2sc(C)c(C)c2c1=O was read as HSD17B inh -3.7%, A350 fluor inactive, AID923 0.1%, HADH2 inhib -20.9%, 4MU fluor inactive and CRE Fsk mod 10µM*.
Screening O=C(CCS(=O)(=O)c1ccc(Br)cc1)NCc1cccs1 returned HSD17B inh 4.1%, A350 fluor 1.11e-08M*, AID923 0.5%, HADH2 inhib -6.6%, 4MU fluor 1.2e-08M* and CRE Fsk mod 13.2%.
For CCn1c(/N=C/c2c[nH]c3ccccc23)nc2ccccc21 the results were HSD17B inh -8.1%, A350 fluor inactive, AID923 2.0%, HADH2 inhib 7.5%, 4MU fluor inactive and CRE Fsk mod -6.5%.
`COc1ccc(-c2nc(C#N)c(NCc3ccccc3Cl)o2)cc1` gave HSD17B inh 25.1µM*, A350 fluor inactive, AID923 -1.3%, HADH2 inhib 31.6µM*, 4MU fluor inactive and CRE Fsk mod 24.8%.
Screening COc1cccc(Oc2coc3c(CN4CCOCC4)c(O)ccc3c2=O)c1 returned HSD17B inh 25.1µM*, A350 fluor 1.12e-06M*, AID923 20.9%, HADH2 inhib 38.9%, 4MU fluor 7.9e-07M* and CRE Fsk mod -3.8%.
For COCCCNc1nc2c(c(=O)n(C)c(=O)n2C)n1Cc1cccc(OC)c1 the results were A350 fluor 6.27e-08M* and 4MU fluor 1.24e-07M*.
Screening COc1ccccc1CNc1nc(-c2ccc(C(=O)N(C)C)cc2)nc2ccccc12 returned HSD17B inh inconclusive, A350 fluor inactive, AID923 1.3%, HADH2 inhib -2.8%, 4MU fluor inactive and CRE Fsk mod inconclusive.
For CCCN(Cc1cc2cc(OC)ccc2[nH]c1=O)C(=O)c1ccncc1 the results were HSD17B inh 31.6µM*, A350 fluor 2.9e-07M*, AID923 5.7%, HADH2 inhib -17.1%, 4MU fluor 2.19e-07M* and CRE Fsk mod 21.1%.

From PubChem BioAssay
